Laboratory results taken from PubChem BioAssay (EPA / NIEHS).
Records with an inconclusive call do not appear. Calls of active or inactive are those of the source. How the source made its calls, unless noted: active means hit-call score of the fitted dose curve at least 0.9, where 1 is the maximum; inconclusive means response in the unintended direction; inactive means score below 0.9.

How the values were obtained:
[1] = TOX21_p53_BLA_p2_viability: Viability Assessment in the Tox21 HCT-116 p53 Agonism Beta-lactamase Assay, Phase 2 (AID 2283591);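 further: actives lower the ATP signal meaning cytotoxicity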
How it was run: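 HCT116 p53-bla cells, 4000/well, dosed after 5 h plating (217-fold dilution of DMSO stocks) and incubated 16 h at 37C. Viability taken as cellular ATP by CellTiter-Glo luminescence after 30 min RT; signal loss marks cytotoxicity.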

[2] = target: Cellular tumor antigen p53 (Homo sapiens) (UniProt P04637); assay: TOX21_p53_BLA_p2_ratio: Tox21 HCT-116 p53 Agonism Beta-lactamase Assay, Ratio, Phase 2 (AID 2283592)
How it was run: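 Read-out is the blue/green (460/530 nm, 405 nm excitation) ratio after 2 h CCF4-AM loading, fitted as gain versus DMSO. Compounds, pinned at 217-fold dilution from DMSO stocks, stayed 16 h on HCT-116 beta-lactamase reporter cells seeded 5 h earlier.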

[3] = TOX21_p53_BLA_p4_viability: Viability Assessment in the Tox21 HCT-116 p53 Agonism Beta-lactamase Assay, Phase 4 (AID 2283597);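 further: hits lower the luminescence signal meaning cytotoxicity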
How it was run: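 Cytotoxicity as reduced cellular ATP (CellTiter-Glo luminescence, 30 min room temperature), measured in the same wells following the CCF4 FRET p53 reading. Human HCT-116 cells received compounds in DMSO (217-fold dilution) for 16 h.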

[4] = target: Cellular tumor antigen p53 (Homo sapiens) (UniProt P04637); assay: TOX21_p53_BLA_p5_ratio: Tox21 HCT-116 p53 Agonism Beta-lactamase Assay, Ratio, Phase 5 (AID 2283599)
How it was run: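 HCT-116 p53-bla cells (4000/well) plated 5 h, dosed with compound (217-fold DMSO dilution) for 16 h at 37 C; CCF4-AM substrate 2 h at room temperature. Activity is the 460/530 nm emission ratio (405 nm excitation), fitted in gain-of-signal direction versus DMSO.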

[5] = target: PGR (gene 5241) (UniProt P06401); assay: TOX21_PR_BLA_Followup_Antagonist_ratio: Tox21 HEK293 Progesterone Receptor (PR) Antagonism Beta-lactamase Follow-Up Assay, Ratio (AID 2283934);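 further: PR-UAS-bla HEK293T cells stimulated with 1 nM R5020 agonist for 16 hr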
How it was run: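 Measured in PR-UAS-bla HEK293T cells co-treated with compound and 1 nM promegestone for 16 hr; beta-lactamase ratio read after 2 h FRET substrate loading, with parallel CellTiter-Glo cytotoxicity.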

[6] = TOX21_PR_BLA_Followup_Agonist_viability: Viability Assessment in the Tox21 HEK293 Progesterone Receptor (PR) Agonism Beta-lactamase Follow-Up Assay (AID 2283935);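 further: signal loss means lower viability so actives are cytotoxic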
How it was run: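 Viability is read as CellTiter-Glo luminescence, where loss of signal indicates cytotoxicity. The cells are PR-UAS-bla HEK293T given compounds for 16 hr at 37C and 5% CO2, in the same wells used for the bla readout.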

[7] = TOX21_PR_BLA_Followup_Antagonist_viability: Viability Assessment in the Tox21 HEK293 Progesterone Receptor (PR) Antagonism Beta-lactamase Follow-Up Assay (AID 2283936);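 further: cells exposed to compound with R5020 agonist for 16 h; hits lower the luminescence signal meaning cytotoxicity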
How it was run: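 PR-UAS-bla HEK293T cells in medium with 2% charcoal-stripped FBS were treated with compounds plus R5020 for 16 hr at 37C. After the beta-lactamase read, CellTiter-Glo was added to the same wells and luminescence read after 30 min at room temperature.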

[8] = target: PGR (gene 5241) (UniProt P06401); assay: TOX21_PR_LUC_Followup_Antagonist: Tox21 HEK293 Progesterone Receptor (PR) Antagonism Luciferase Follow-Up Assay (AID 2283938);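 further: curve fitted upward as signal gain over DMSO baseline despite antagonist label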
How it was run: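 Luminescence from ONE-Glo was measured 30 min after reagent addition, following 16 h exposure of HEK293-PR-A-luc cells (3,000/well, plated 5 h earlier) to DMSO-dissolved compounds at 37C; DMSO served as baseline.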

[9] = TOX21_PR_LUC_Followup_Agonist_viability: Viability Assessment in the Tox21 HEK293 Progesterone Receptor (PR) Agonism Luciferase Follow-Up Assay (AID 2283941);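 further: loss of signal means cytotoxicity so actives lower viability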
How it was run: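 Seeding: HEK293-PR-A-luc, 3,000 cells/well, 5 h at 37C. Treatment: compound in DMSO, 16 h, 37C. Read: CellTiter-Glo ATP luminescence, signal loss taken as lower viability.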

[10] = target: Cellular tumor antigen p53 (Homo sapiens) (UniProt P04637); assay: TOX21_p53_BLA_p4_ratio: Tox21 HCT-116 p53 Agonism Beta-lactamase Assay, Ratio, Phase 4 (AID 2283601)
How it was run: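 HCT-116 p53 beta-lactamase reporter cells (4000/well) preincubated 5 h, then compound (217-fold dilution of DMSO stock) for 16 h at 37C. CCF4-AM substrate added 2 h at room temperature; 460/530 nm emission ratio fitted upward versus DMSO.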

[11] = TOX21_p53_BLA_p5_viability: Viability Assessment in the Tox21 HCT-116 p53 Agonism Beta-lactamase Assay, Phase 5 (AID 2283600)
How it was run: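 Viability came from CellTiter-Glo ATP luminescence, read after 30 min at room temperature. Before this, HCT-116 p53-bla cells (4000/well) had 16 hours of compound exposure at 37C, with DMSO stocks diluted 217-fold on transfer.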

[12] = TOX21_p53_BLA_p3_viability: Viability Assessment in the Tox21 HCT-116 p53 Agonism Beta-lactamase Assay, Phase 3 (AID 2283593);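 further: cells exposed to compound for 16 h before reading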
How it was run: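 HCT116 cells, 4000/well, dosed 5 h after plating by pin transfer (217-fold dilution from DMSO stock) and incubated 16 h at 37C, 5% CO2. Viability read as ATP luminescence with CellTiter-Glo after 30 min at room temperature.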

[13] = target: Cellular tumor antigen p53 (Homo sapiens) (UniProt P04637); assay: TOX21_p53_BLA_p3_ratio: Tox21 HCT-116 p53 Agonism Beta-lactamase Assay, Ratio, Phase 3 (AID 2283596)
How it was run: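 Cells were seeded at 4000/well, rested 5 h at 37C, then dosed with DMSO compound solutions (217-fold dilution) for 16 h. CCF4-AM substrate was loaded for 2 h at room temperature, and the 460/530 nm emission ratio was fitted for gain of signal versus DMSO.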

[14] = CCTE_Harrill_HTTr_Viability_MCF7: CCTE's 6-hour Cell Viability Assessment for the High-Throughput Transcriptomics (HTTr) Platform, in MCF-7 cells cultured in DMEM + 10% fetal bovine serum, Harrill Lab (AID 2284010; active means hit-call score of the fitted dose curve at least 0.9, where 1 is the maximum; inactive means score below 0.9)
How it was run: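 Eight-point concentration series, six-hour exposure. Propidium iodide exclusion imaged to assess membrane integrity as a cytotoxicity readout; bidirectional fitting was done with DMSO as negative control and activity baseline.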

[15] = CCTE_Harrill_HTTr_Apoptosis_MCF7: CCTE's 6-hour Apoptosis Assessment for the High-Throughput Transcriptomics (HTTr) Platform, in MCF-7 cells cultured in DMEM + 10% fetal bovine serum, Harrill Lab (AID 2284011; active means hit-call score of the fitted dose curve at least 0.9, where 1 is the maximum; inactive means score below 0.9)
How it was run: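 High-content imaging of CellEvent Caspase 3/7 Green signal follows a six-hour exposure, with eight concentrations per chemical. MCF-7 cells grown in DMEM plus 10% fetal bovine serum; activity fitted in both directions against DMSO.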

[16] = CCTE_Harrill_HTTr_CellCount_MCF7: CCTE's Cell Proliferation Assessment for the High-Throughput Transcriptomics (HTTr) Platform, Harrill Lab (AID 2284012);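 further: count of Hoechst-stained nuclei per well by high-content imaging in MCF-7 cells; cells exposed to compound for six hours; intended direction is loss of nuclei count meaning fewer cells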
How it was run: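 For this full-screen endpoint, MCF-7 cultures received eight compound dilutions for six hours. Well nuclei counts from Hoechst imaging were analyzed relative to DMSO.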

Measured: AC50

Sequence of Cellular tumor antigen p53 (Homo sapiens) (P04637 whole entry, looked up): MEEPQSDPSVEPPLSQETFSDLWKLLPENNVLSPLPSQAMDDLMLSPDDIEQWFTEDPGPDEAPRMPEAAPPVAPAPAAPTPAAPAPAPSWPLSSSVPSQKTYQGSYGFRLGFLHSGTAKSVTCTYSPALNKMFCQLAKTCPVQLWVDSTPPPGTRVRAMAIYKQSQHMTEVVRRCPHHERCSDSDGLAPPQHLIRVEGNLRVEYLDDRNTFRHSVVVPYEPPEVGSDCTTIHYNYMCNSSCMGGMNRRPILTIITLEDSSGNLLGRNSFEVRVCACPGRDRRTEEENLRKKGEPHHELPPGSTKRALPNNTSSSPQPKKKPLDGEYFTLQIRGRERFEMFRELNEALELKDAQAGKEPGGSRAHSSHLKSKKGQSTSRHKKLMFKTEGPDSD
Sequence of PGR (gene 5241) (P06401 whole entry, looked up): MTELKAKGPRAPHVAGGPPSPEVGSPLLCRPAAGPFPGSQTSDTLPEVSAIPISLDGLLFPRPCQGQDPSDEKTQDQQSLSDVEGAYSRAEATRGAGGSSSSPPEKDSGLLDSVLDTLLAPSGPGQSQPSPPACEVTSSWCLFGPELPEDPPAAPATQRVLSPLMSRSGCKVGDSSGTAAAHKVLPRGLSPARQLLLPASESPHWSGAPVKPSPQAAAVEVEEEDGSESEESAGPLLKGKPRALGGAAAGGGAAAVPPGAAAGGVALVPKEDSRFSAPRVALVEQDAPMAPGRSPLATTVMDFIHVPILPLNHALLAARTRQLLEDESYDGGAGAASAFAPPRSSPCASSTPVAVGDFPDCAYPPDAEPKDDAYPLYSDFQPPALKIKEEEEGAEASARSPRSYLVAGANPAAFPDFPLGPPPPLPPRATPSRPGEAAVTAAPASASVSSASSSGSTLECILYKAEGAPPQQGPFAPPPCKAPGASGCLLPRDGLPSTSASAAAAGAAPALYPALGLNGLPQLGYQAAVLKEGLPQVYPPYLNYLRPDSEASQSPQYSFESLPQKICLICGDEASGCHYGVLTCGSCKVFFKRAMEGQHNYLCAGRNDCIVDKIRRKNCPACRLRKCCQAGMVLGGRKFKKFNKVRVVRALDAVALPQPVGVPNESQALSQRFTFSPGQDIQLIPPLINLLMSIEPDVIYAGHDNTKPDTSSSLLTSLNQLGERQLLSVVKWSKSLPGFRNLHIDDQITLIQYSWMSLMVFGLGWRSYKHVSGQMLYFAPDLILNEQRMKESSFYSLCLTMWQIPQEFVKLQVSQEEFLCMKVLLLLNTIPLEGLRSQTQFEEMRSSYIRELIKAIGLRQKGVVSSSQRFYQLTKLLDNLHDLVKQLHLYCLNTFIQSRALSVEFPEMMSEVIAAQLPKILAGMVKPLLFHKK

C[C@]12CC[C@H]3[C@@H](CCC4=CC(=O)CC[C@@H]43)[C@@H]1CC[C@@H]2O
inactive: [1] | [2] | [3] | [4] | [5] | [6] | [7] | [8] | [9]

CC(Cl)Cl
inactive: [1] | [2] | [10]

CNC(=O)NC(O)C(Cl)(Cl)Cl (centres undefined)
inactive: [1] | [2] | [11] | [10]

NCCCNCCCN
inactive: [1] | [2] | [3] | [4] | [10]

CC(=O)C(C)(C)C
inactive: [1] | [2] | [4] | [11] | [10]

CCC(C(N)=O)N1CCCC1=O (centres undefined)
inactive: [1] | [2] | [4] | [11]

C=CC(C)=O
inactive: [1] | [12] | [13] | [3] | [4] | [11] | [10]

N#CCc1ccccc1
inactive: [1] | [12] | [13] | [3] | [4] | [11] | [10]

CC(C)CC(C)N (centres undefined)
inactive: [1] | [12] | [13] | [3] | [4]

CC(=O)C=Cc1ccc2c(c1)OCO2
active: [13] 62.8 µM | [4] 71 µM | [10] 51.2 µM
inactive: [1] | [12] | [3] | [11]

CCCCNCC(O)c1ccc(O)cc1 (centres undefined)
inactive: [1] | [2] | [4] | [11] | [10]

CCC(=O)OC1(c2ccccc2)CCN(C)CC1
inactive: [1] | [2] | [4] | [11]

CCOS(C)(=O)=O
inactive: [1] | [12] | [13] | [3] | [4] | [10]

CCN(C)N=O
inactive: [1] | [2] | [3] | [4] | [10]

CCCCCCC(=O)CCCCCC/C=C/C[C@@H](O)[C@H](O)[C@@](N)(CO)C(=O)O
inactive: [1] | [12] | [13] | [3] | [4] | [11] | [10]

CC(Cl)(Cl)[N+](=O)[O-]
inactive: [1] | [2] | [3] | [4] | [10]

CC(Cc1ccccc1)NCc1ccccc1Cl (centres undefined)
inactive: [1] | [12] | [13] | [3] | [4] | [11] | [10]

N#C/C(N)=C(/N)C#N
inactive: [1] | [12] | [13] | [11] | [10]

O=[N+]([O-])[O-].[Tl+]
inactive: [1] | [12] | [3] | [11]

CCCN(CCC)C(=O)Cc1c(-c2ccc(Cl)cc2)nc2ccc(Cl)cn12
inactive: [1] | [12] | [3] | [11] | [10]

C=CC[C@]1(O)CC[C@H]2[C@@H]3CCC4=CCCC[C@@H]4[C@H]3CC[C@@]21C
inactive: [1] | [12] | [3] | [11]

c1ccc2c(c1)Sc1ccccc1N2CC1CN2CCC1CC2 (centres undefined)
inactive: [1] | [12] | [13] | [11]
active: [3] 29.1 µM

CC1(C)C(/C=C(\Cl)C(F)(F)F)C1C(=O)OC(C#N)c1cccc(Oc2ccccc2)c1 (centres undefined)
inactive: [1] | [12] | [13] | [3] | [10]

[Cl-].[Cl-].[Cl-].[Fe+3]
inactive: [1] | [12] | [3] | [11] | [14] | [15] | [16]

CCCCCCCCCCCCCCCCCC(=O)O
inactive: [1] | [12] | [3] | [11]

NC(=O)CS(=O)C(c1ccccc1)c1ccccc1 (centres undefined)
inactive: [1] | [12] | [13] | [4] | [11]

CC(C)CCCCCOC(=O)c1ccccc1C(=O)OCCCCCC(C)C
inactive: [1] | [12] | [3] | [10]

CC[C@H]1[C@@H]2C[C@H]3[C@@H]4N(C)c5ccccc5[C@]45C[C@@H](C2C5O)N3[C@@H]1O (some centres undefined)
inactive: [1] | [12] | [3] | [11] | [10]

O=C(CCCN1CCC(n2c(=O)[nH]c3ccccc32)CC1)c1ccc(F)cc1
inactive: [1] | [12] | [3] | [10]

CNC(C)Cc1ccccc1OC (centres undefined)
inactive: [1] | [12] | [13] | [3] | [11]

C#CCOC(C(=O)OCCN(C)C)(c1ccccc1)c1ccccc1
inactive: [1] | [12] | [3] | [10]

CC(=O)O[C@H]1C[C@H](O[C@H]2[C@@H](O)C[C@H](O[C@H]3[C@@H](O)C[C@H](OC4CC[C@@]5(C)[C@H](CC[C@@H]6[C@@H]5CC[C@]5(C)[C@@H](C7=CC(=O)OC7)CC[C@]65O)C4)O[C@@H]3C)O[C@@H]2C)O[C@H](C)[C@H]1O[C@@H]1O[C@H](CO)[C@@H](O)[C@H](O)[C@H]1O (some centres undefined)
inactive: [4]
active: [1] 0.0994 µM | [12] 0.0855 µM | [3] 0.137 µM

C=C1CC[C@@]2(O)[C@H]3Cc4ccc(O)c5c4[C@@]2(CCN3CC2CC2)[C@H]1O5
inactive: [1] | [12] | [13] | [10]

CC(C)C(Nc1ccc(C(F)(F)F)cc1Cl)C(=O)OC(C#N)c1cccc(Oc2ccccc2)c1 (centres undefined)
active: [13] 87.3 µM
inactive: [1] | [12] | [4] | [10]
